The campaign covered roughly 48,000 compounds. About 13,000 (27%) showed an effect of 50% or more. The list shows a part of the results.
Test system: Wolbachia pipientis
Assay: Anti-Wolbachia Cell-Based Screen
Type: functional
Design: scale not given: in the data most compounds retested in dose-response had high values
Details: 5 µM

Row | Compound | Percent Effect [%]
1 | CCc1noc(C2CCN(C(=O)CCn3nc(C)cc3C)CC2)n1 | 2.839
2 | O=C(O)C(F)(F)F.O=C(c1cnccn1)N1CCCC2(COCCN(CC3CC3)C2)C1 (stereo not drawn) | -6.241
3 | CCO[C@H]1CN(C)C[C@@H]1NC(=O)c1c[nH]nc1C1CCCCC1 | -8.959
4 | Cc1nc(CNC(=O)CC2C(=O)NCCN2Cc2ccccc2C)n[nH]1 (stereo not drawn) | 4.07
5 | CN1CCCN(C(=O)c2ccnn2-c2ccc3ccccn23)CC1.O=C(O)C(F)(F)F | 83.85
6 | O=C(NCc1nc(C2CC2)no1)N1CCOC(c2ccccc2F)C1 (stereo not drawn) | 3.199
7 | O=C(O)C(F)(F)F.O=C(O)C(F)(F)F.c1csc(CN2CCC3(CC2)CCN(CC2CC2)CC3)n1 | 12.33
8 | O=C1NCCCc2[nH]c(-c3nc(C4CC4)no3)nc21 | -6.286
9 | O=C(NC1CC1)N1Cc2[nH]nc(COCC3CC3)c2C1 | -7.793
10 | O=S(=O)(Nc1cnn(C2CCOCC2)c1)c1ccc2c(c1)CCO2 | -1.173
11 | NCCC1CN(Cc2cnc3c(-c4ccccc4)cnn3c2)CCO1 (stereo not drawn) | 4.404
12 | O=C(NCc1ccoc1)c1ccc(C2CCCN2CC2CCOCC2)s1 (stereo not drawn) | -3.898
13 | CSCC(C)(O)CNC(=O)c1ccc(F)cc1Cl (stereo not drawn) | 16.17
14 | CC(O)C1CCN(C(=O)CCOc2ccccc2F)CC1 (stereo not drawn) | 86.99
15 | CC1(c2ccccc2)CCC(=O)N(CCN2CCOC2=O)C1 (stereo not drawn) | -0.3831
16 | CN(Cc1cn2c(n1)CN(CC1CCOC1)CC2)Cc1ccco1.O=C(O)C(F)(F)F.O=C(O)C(F)(F)F (stereo not drawn) | 11.13
17 | Cc1ccc(C(CNC(=O)Cc2nc3ncccn3n2)N(C)C)cc1 (stereo not drawn) | -10.58
18 | O=C(O)C(F)(F)F.O=C(O)C(F)(F)F.O=C1NC2(CCN(Cc3nccs3)CC2)CC1c1ccncc1 (stereo not drawn) | -14.31
19 | CCCN(Cc1cccnc1)C1CC(C)(C)NC(C)(C)C1.O=C(O)CC(O)(CC(=O)O)C(=O)O | 90.76
20 | COc1ccc(CC(C)(O)CNC(=O)c2cccs2)cc1 (stereo not drawn) | 9.514
21 | CCOC(=O)c1coc(N2CCN(C(=O)c3cccc(OC)c3)CC2)n1 | -22.87
22 | CN(C)C(=O)c1c[nH]nc1-c1ccc(CNC(=O)c2cnccn2)cc1 | 109.4
23 | COc1ccc(C(=O)NC[C@H]2COCc3nc4cc(C)ccc4n32)cc1 | -9.863
24 | NC(=O)c1cncc(N2CCN(Cc3ccc(F)cc3Cl)CC2)n1 | -6.115
25 | COCC(=O)N1CCCC2(CCN(Cc3cccc(C)n3)C2=O)C1.O=C(O)C(F)(F)F (stereo not drawn) | -15.33
26 | Cc1nnc(NC(=O)CN2CCCC2c2noc(C3CC3)n2)s1 (stereo not drawn) | -18.02

Row | Compound | Percent Effect [%]
27 | O=C(O)CCNC(=O)Cc1csc(-c2cccc(Cl)c2)n1 | 119
28 | CC1COCCN1Cc1nc(-c2cccc(Br)c2)no1 (stereo not drawn) | 7.569
29 | CN1CCN(C2CCN(CCOc3cccc(F)c3)CC2)C1=O | 93.98
30 | Cc1ccc(N2CCC(C3CCN(CC(C)C)CC3)C2)nn1 (stereo not drawn) | -23.48
31 | CC(C)(C)NC(=O)C1CSCN1S(=O)(=O)c1ccc(F)cc1 (stereo not drawn) | 5.212
32 | CCC(NC(=O)NCc1ccoc1C)c1c(C)nn(C)c1C (stereo not drawn) | 3.251
33 | CCS(=O)(=O)N1CCC2(CN(Cc3ccc(C)o3)C2)C1 | -24.8
34 | Cc1cc(C(=O)N2CCCC2c2nnc3n2CCCCC3)no1 (stereo not drawn) | -10.19
35 | Cc1nn(C)c(C)c1NC(=O)CN1CCc2c(nc(C(C)C)n2C)C1 | -19.45
36 | NC(=O)c1ccc(C(=O)N2CCCCC2Cn2cccn2)s1 (stereo not drawn) | 92.92
37 | NC(=O)CC1CCN(S(=O)(=O)c2cnn(-c3ccccc3)c2)CC1 | 23.91
38 | O=C(CCCc1ccccc1)N1CCCC(n2cncn2)C1 (stereo not drawn) | 103
39 | Cn1cnc2c1CCN(Cc1csc(-c3ccsc3)n1)C2 | 1.661
40 | COc1ccc(NC(=O)NC(C)(C)c2noc(C)n2)cc1 | -12.65
41 | CC(=O)Nc1nc(CN2CCOC(Cn3cc(C)cn3)C2)cs1 (stereo not drawn) | 2.495
42 | O=C(O)c1ccc(C2CCCN(Cc3ccc(-c4cc[nH]n4)o3)C2)cc1 (stereo not drawn) | 112.5
43 | COc1ccc(CNC(C)c2cnn(C)c2)cc1OC1CCCC1 (stereo not drawn) | 106.9
44 | CCOCCCNC(=O)c1nc2c(s1)CCCN2c1ccc(C)nn1.O=C(O)C(F)(F)F | -5.598
45 | O=C(O)C(F)(F)F.O=C([C@@H]1COC[C@H]2CN(c3ccncn3)C[C@H]21)N1CCCC1 | -1.455
46 | COCCn1c(=O)n(Cc2cccc(F)c2F)c2cc(C(=O)O)ccc21 | -6.581
47 | CC(C)(C)c1csc(CNC(=O)C2NCCc3[nH]cnc32)n1 (stereo not drawn) | -12.08
48 | NC1(C(=O)N2CCC(c3cc(-c4ccccc4Cl)n[nH]3)CC2)CCC1 | -26.69
49 | CCOCC(=O)N1C[C@@H]2CC[C@H](C1)N(Cc1ccccn1)C2=O | 2.863
50 | CCN(CC)c1ncnc2c(C)nn(CC)c12 | 92.35
51 | O=C1CC(c2ccsc2)c2snc(C(=O)O)c2N1 (stereo not drawn) | -3.117
52 | CCCNC(=O)c1cc2c(s1)CCN2C(=O)c1ccccc1 | 88.89

Row | Compound | Percent Effect [%]
53 | C[C@@H]1CN(S(=O)(=O)c2ccc(F)cc2Cl)C[C@]1(C)O | 2.252
54 | CCCC(=O)Nc1ccc2c(c1)C1(CCOCC1)CN2CCOC.O=C(O)C(F)(F)F | 114.8
55 | COC(C)c1nc(CN2CCCNCC2)cs1 (stereo not drawn) | 4.679
56 | Cn1cc(CCCN2CCN(Cc3cccc(O)c3)CC2)cn1 | 5.998
57 | O[C@@H]1C[C@@H](c2nc(Cc3ccccc3)no2)N(Cc2ncc[nH]2)C1 | 0.9239
58 | CC(C)CN1CCCC1c1ccc(C(=O)Nc2cc[nH]n2)s1 (stereo not drawn) | 6.388
59 | Cn1ccnc1SCCNC(=O)c1cc(S(N)(=O)=O)ccc1F | -8.563
60 | COc1ccccc1N1CCCC(Nc2ncccn2)C1=O (stereo not drawn) | -13.39
61 | C[C@@H]1CN(S(=O)(=O)N2CCCCCC2)C[C@@]1(O)C1CCC1 | 19.36
62 | CC(C)CC(NC(=O)c1ccc[nH]1)C(=O)N1CCC(CO)CC1 (stereo not drawn) | 4.263
63 | CC(=O)N1C[C@@H]2C(=O)N(C)C3(CCN(C(=O)C(C)C)CC3)[C@@H]2C1 | -11.94
64 | O=C(NCCc1nnc2n1CCC2)NCC1(c2ccccc2F)CC1 | 109
65 | Cc1n[nH]cc1CNCc1ccnc(OCC(F)(F)F)c1.Cl | -12.37
66 | Cc1cc(N2CCC(c3nnc(CN(C)C)n3C3CC3)CC2)ccn1 | 1.365
67 | Cc1cc(C)nc(N2CCN(C(=O)c3ccc(C4CCCO4)s3)CC2)n1 (stereo not drawn) | 6.831
68 | Cc1ccc(C(=O)N2CC(C)(C)[C@@](C)(O)C2)cc1N1CCNC1=O | -5.477
69 | COc1ncccc1NC(=O)c1[nH]nc(C(C)C)c1Br | 15.14
70 | Cc1csc(C(Cc2ccsc2)NC(=O)C2CCN(S(C)(=O)=O)CC2)n1 (stereo not drawn) | 94.26
71 | Cc1nc[nH]c1-c1nccn1CCCN(C)C | -1.575
72 | Cc1nc(C)c(S(=O)(=O)NC(=O)c2cccs2)s1 | 102.2
73 | F[C@@H]1CN(Cc2nccs2)C[C@@H]1OCc1nc2cnccc2[nH]1 | 1.083
74 | Cc1occc1C(=O)N1C[C@@H]2CCCO[C@@H]2[C@H](NS(C)(=O)=O)C1 | 108.4
75 | COc1ccc(-c2noc(CCC(=O)N3CCOCC3(C)C)n2)cc1 | 3.097
76 | Cn1cnnc1C1CCCN(C(=O)COc2ccccc2Cl)C1 (stereo not drawn) | 152.2
77 | CN(CCOc1ccc(F)cc1)S(=O)(=O)N1CCOCC1 | -1.618
78 | O=C(O)c1ccc(CCNC(=O)C2(O)Cc3ccccc3C2)cc1 | 0.991

Row | Compound | Percent Effect [%]
79 | COc1ccc(OC)c(CNC(=O)N2CCC(n3cncn3)CC2)c1 | 67.1
80 | Cc1cnn(CC2CCCN2C(=O)c2ccc3cc[nH]c3c2)c1 (stereo not drawn) | 7.467
81 | Cc1cc(C)nc(NC2CC(=O)N(C)C2)n1 (stereo not drawn) | -15.96
82 | N#Cc1cccc(N2CCC3(CCC(=O)N(CC4CCCO4)C3)CC2)n1 (stereo not drawn) | -19.35
83 | CC(C(=O)N(C)Cc1ccc(Br)o1)n1cncn1 (stereo not drawn) | -10.62
84 | COc1cccc(F)c1C(C)NC(=O)NCCc1ccc(C)nc1 (stereo not drawn) | 1.538
85 | Cc1cc2ccncc2n1CC1(O)CCN(C(=O)c2ccccn2)CC1 | 79.68
86 | CN(Cc1ncnn1C)C1CCN(c2sccc2C#N)C1=O (stereo not drawn) | 7.621
87 | CN1CCCN(C(=O)c2cc(-c3cc[nH]n3)n3ccccc23)CC1.O=C(O)C(F)(F)F.O=C(O)C(F)(F)F | 9.313
88 | COc1ccc(F)c(CN2CCCC3(CCN(C(=O)CSC)C3)C2)c1 (stereo not drawn) | -11.54
89 | CN(CCc1ccccc1)C(=O)c1cc(CN2CCC(O)CC2)on1 | -17.23
90 | Cn1cccc1C(=O)N1CCO[C@@H]2CN(Cc3nccs3)C[C@@H]2C1.O=C(O)C(F)(F)F | 127.2
91 | O=C(NCC1OCCc2cn(CC3CC3)nc21)c1ccsc1 (stereo not drawn) | -6.452
92 | CN(C)CCNc1cc(-c2ncccn2)c2cc[nH]c2n1 | -0.2256
93 | CN(Cc1ccc(F)c2cccnc12)C1CCS(=O)(=O)C1 (stereo not drawn) | 8.686
94 | CCS(=O)(=O)N1CCC2(CN(C(=O)c3cscn3)C2)C1 | 7.529
95 | Cc1nc(CN2CCC3(C2)CN(Cc2ccco2)C3)cs1 | 129
96 | CNc1ncc(CN(C)C(=O)CCc2[nH]nc3c2CCCC3)cn1 | 98.75
97 | CC(=O)Nc1nc(CN2CCCC2Cn2cc(C)cn2)cs1 (stereo not drawn) | -0.668
98 | CCN1CCCC1CNCc1cc2ccccc2[nH]c1=O (stereo not drawn) | 105.7
99 | Fc1ccc(N2CCOC3(COCCN(c4ncccn4)C3)C2)cc1.O=C(O)C(F)(F)F (stereo not drawn) | 20.84
100 | COc1ccc(C(=O)Nc2cccc(SC)c2)c(OC)n1 | 175.2
101 | c1ccc2c(c1)CC(N1CCCC(NCc3cccc4nonc34)C1)C2 (stereo not drawn) | -10.52
102 | COc1ccc(CN2CCOC[C@H](OCC(=O)N(C)C)C2)cc1 | -7.108
103 | Cc1ncc(CN(C)C)c(C2CCCN2c2ncccn2)n1 (stereo not drawn) | 117.1

Reference: ChEMBL document CHEMBL3988442, “University of Dundee, Small-Polar-MMV Screening Library” (2021)
